Hit rate of the full screen: of about 5,500 compounds, about 2,000 (36%) were called active. Roughly 18% stayed inconclusive and do not appear here. Cut-off read from the data, not from the text of the source: active = normalized growth mostly below about 0.91 (no sharp cut-off); inconclusive = no clear call, values can overlap the other calls; inactive = mostly above about 0.92. The list shows a part of the results.
Experiment: chemical genetic growth profiling, strain panel (AID 1159580);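 note: tested at 20 µM; growth read once vehicle control cultures reached saturation at 30 °C; 1 = growth at the plate median or of vehicle wells; lower values mean less growth of the strain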
Conditions: growth OD
[1] = S. cerevisiae deletion strains, locus YAL013W, strain DEP1, stronger effect = lower value
[2] = S. cerevisiae deletion strains, locus YBR229C, strain ROT2, stronger effect = lower value
[3] = S. cerevisiae deletion strains, locus YCL061C, strain MRC1, stronger effect = lower value
[4] = S. cerevisiae deletion strains, locus YDL101C, strain DUN1, stronger effect = lower value
[5] = S. cerevisiae deletion strains, locus YDR150W, strain NUM1, stronger effect = lower value
[6] = S. cerevisiae deletion strains, locus YEL061C, strain CIN8, stronger effect = lower value
[7] = S. cerevisiae deletion strains, locus YGR078C, strain PAC10, stronger effect = lower value
[8] = S. cerevisiae deletion strains, locus YHR030C, strain SLT2, stronger effect = lower value
[9] = S. cerevisiae deletion strains, locus YHR087W, strain rtc3, stronger effect = lower value
[10] = S. cerevisiae deletion strains, locus YJR043C, strain POL32, stronger effect = lower value
[11] = S. cerevisiae deletion strains, locus YJR075W, strain HOC1, stronger effect = lower value
[12] = S. cerevisiae deletion strains, locus YKL190W, strain CNB1, stronger effect = lower value
[13] = S. cerevisiae deletion strains, locus YLR039C, strain RIC1, stronger effect = lower value
[14] = S. cerevisiae deletion strains, locus YLR058C, strain SHM2 (second series), stronger effect = lower value
[15] = S. cerevisiae deletion strains, locus YLR085C, strain ARP6, stronger effect = lower value
[16] = S. cerevisiae deletion strains, locus YLR262C, strain YPT6, stronger effect = lower value
[17] = S. cerevisiae deletion strains, locus YML094W, strain GIM5, stronger effect = lower value
[18] = S. cerevisiae deletion strains, locus YMR219W, strain ESC1, stronger effect = lower value
[19] = S. cerevisiae deletion strains, locus YMR263W, strain SAP30, stronger effect = lower value
[20] = S. cerevisiae deletion strains, locus YNL153C, strain GIM3, stronger effect = lower value
[21] = S. cerevisiae deletion strains, locus YNL298W, strain CLA4 (second series), stronger effect = lower value
[22] = S. cerevisiae deletion strains, locus YNL322C, strain KRE1, stronger effect = lower value
[23] = S. cerevisiae deletion strains, locus YNR030W, strain Alg12, stronger effect = lower value
[24] = S. cerevisiae deletion strains, locus YPL055C, strain LGE1, stronger effect = lower value
[25] = S. cerevisiae deletion strains, locus YPL241C, strain CIN2, stronger effect = lower value
[26] = S. cerevisiae deletion strains, locus YPR135W, strain CTF4, stronger effect = lower value

Measured: normalized growth

O=C(CSCc1cccc2ccccc12)NNC(=O)c1ccc(F)cc1
inactive: [1] 0.998 | [2] 0.988 | [3] 1 | [4] 1 | [5] 0.979 | [6] 0.992 | [7] 0.993 | [8] 0.93 | [9] 0.98 | [10] 0.988 | [11] 0.983 | [12] 0.991 | [13] 0.958 | [14] 0.982 | [15] 0.978 | [16] 0.919 | [17] 1.08 | [18] 0.99 | [19] 0.984 | [20] 0.985 | [21] 0.949 | [22] 1 | [23] 0.955 | [24] 1 | [25] 0.989 | [26] 1.07

O=C(CSCc1cccc2ccccc12)NNC(=S)Nc1ccccc1Cl
active: [6] 0.813 | [12] 0.844 | [13] 0.588 | [15] 0.679 | [16] 0.623 | [17] 0.857 | [21] 0.564 | [23] 0.63 | S. cerevisiae deletion strains, locus YOL006C, strain TOP1, stronger effect = lower value 0.365 | [25] 0.648 | S. cerevisiae strains, strain wild type, stronger effect = lower value 0.765
inactive: [1] 0.969 | [2] 0.991 | [3] 0.971 | [4] 0.987 | [5] 0.933 | [7] 0.984 | [8] 0.728 | [9] 1.02 | [10] 0.986 | [11] 0.984 | [14] 0.978 | [18] 0.988 | [19] 0.955 | [20] 0.958 | [22] 0.996 | [24] 0.903 | [26] 0.793

Cc1cccc(NC(=S)NNC(=O)CSCc2cccc3ccccc23)c1
inactive: S. cerevisiae deletion strains, locus YAR019C, strain CDC15, stronger effect = lower value 0.986 | S. cerevisiae deletion strains, locus YBL105C, strain PKC1, stronger effect = lower value 0.988 | S. cerevisiae deletion strains, locus YBR135W, strain CKS1, stronger effect = lower value 0.999 | S. cerevisiae deletion strains, locus YBR136W, strain MEC1, stronger effect = lower value 0.974 | S. cerevisiae deletion strains, locus YBR160W, strain CDC28, stronger effect = lower value 1 | S. cerevisiae deletion strains, locus YDL017W, strain CDC7, stronger effect = lower value 0.987 | S. cerevisiae deletion strains, locus YDL028C, strain MPS1, stronger effect = lower value 0.984 | [4] 0.975 | S. cerevisiae deletion strains, locus YDL108W, strain KIN28, stronger effect = lower value 0.982 | S. cerevisiae deletion strains, locus YDL132W, strain cdc53, stronger effect = lower value 0.989 | S. cerevisiae deletion strains, locus YDL214C, strain PRR2, stronger effect = lower value 0.904 | S. cerevisiae deletion strains, locus YDR052C, strain DBF4, stronger effect = lower value 1 | S. cerevisiae deletion strains, locus YDR054C, strain cdc34, stronger effect = lower value 0.983 | S. cerevisiae deletion strains, locus YDR226W, strain ADK1, stronger effect = lower value 0.988 | S. cerevisiae deletion strains, locus YDR477W, strain SNF1, stronger effect = lower value 0.924 | S. cerevisiae deletion strains, locus YER123W, strain YCK3, stronger effect = lower value 0.851 | S. cerevisiae deletion strains, locus YER133W, strain GLC7, stronger effect = lower value 0.906 | S. cerevisiae deletion strains, locus YFL009W, strain cdc4, stronger effect = lower value 0.99 | S. cerevisiae deletion strains, locus YFL029C, strain CAK1, stronger effect = lower value 0.983 | S. cerevisiae deletion strains, locus YFR003C, strain YPI1, stronger effect = lower value 0.982 | S. cerevisiae deletion strains, locus YFR019W, strain FAB1, stronger effect = lower value 0.965 | S. cerevisiae deletion strains, locus YFR028C, strain CDC14, stronger effect = lower value 0.99 | S. cerevisiae deletion strains, locus YGR040W, strain KSS1, stronger effect = lower value 0.904 | S. cerevisiae deletion strains, locus YGR052W, strain FMP48, stronger effect = lower value 0.992 | S. cerevisiae deletion strains, locus YGR092W, strain DBF2, stronger effect = lower value 0.865 | [8] 0.997 | S. cerevisiae deletion strains, locus YHR079C, strain IRE1, stronger effect = lower value 0.992 | S. cerevisiae deletion strains, locus YHR082C, strain KSP1, stronger effect = lower value 0.983 | S. cerevisiae deletion strains, locus YHR205W, strain SCH9, stronger effect = lower value 0.963 | S. cerevisiae deletion strains, locus YIL147C, strain SLN1, stronger effect = lower value 0.972 | S. cerevisiae deletion strains, locus YJL095W, strain BCK1, stronger effect = lower value 0.995 | S. cerevisiae deletion strains, locus YJL128C, strain PBS2, stronger effect = lower value 0.96 | S. cerevisiae deletion strains, locus YJL157C, strain FAR1, stronger effect = lower value 0.881 | S. cerevisiae deletion strains, locus YJR016C, strain ILV3, stronger effect = lower value 0.984 | S. cerevisiae deletion strains, locus YJR066W, strain TOR1 (second series), stronger effect = lower value 0.866 | S. cerevisiae deletion strains, locus YJR066W, strain TOR1, stronger effect = lower value 0.981 | S. cerevisiae deletion strains, locus YKL048C, strain ELM1, stronger effect = lower value 0.991 | S. cerevisiae deletion strains, locus YKL067W, strain YNK1, stronger effect = lower value 0.914 | S. cerevisiae deletion strains, locus YKL101W, strain HSL1, stronger effect = lower value 0.929 | S. cerevisiae deletion strains, locus YKL193C, strain SDS22, stronger effect = lower value 0.989 | S. cerevisiae deletion strains, locus YKL203C, strain TOR2, stronger effect = lower value 0.989 | S. cerevisiae deletion strains, locus YLR113W, strain HOG1, stronger effect = lower value 0.962 | S. cerevisiae deletion strains, locus YLR133W, strain CKI1, stronger effect = lower value 0.948 | S. cerevisiae deletion strains, locus YLR403W, strain SFP1, stronger effect = lower value 0.909 | S. cerevisiae deletion strains, locus YML070W, strain DAK1, stronger effect = lower value 0.912 | S. cerevisiae deletion strains, locus YMR001C, strain CDC5, stronger effect = lower value 0.988 | S. cerevisiae deletion strains, locus YMR205C, strain PFK2 (second series), stronger effect = lower value 0.943 | S. cerevisiae deletion strains, locus YMR277W, strain FCP1, stronger effect = lower value 0.988 | S. cerevisiae deletion strains, locus YNL006W, strain LST8, stronger effect = lower value 0.986 | S. cerevisiae deletion strains, locus YNL020C, strain ARK1, stronger effect = lower value 0.925 | S. cerevisiae deletion strains, locus YNL161W, strain CBK1, stronger effect = lower value 0.984 | S. cerevisiae deletion strains, locus YNL183C, strain NPR1, stronger effect = lower value 0.996 | S. cerevisiae deletion strains, locus YNL207W, strain RIO2, stronger effect = lower value 0.983 | S. cerevisiae deletion strains, locus YNL222W, strain SSU72, stronger effect = lower value 0.991 | S. cerevisiae deletion strains, locus YNL307C, strain MCK1 (second series), stronger effect = lower value 0.922 | S. cerevisiae deletion strains, locus YOL078W, strain AVO1, stronger effect = lower value 0.988 | S. cerevisiae deletion strains, locus YOL136C, strain PFK27, stronger effect = lower value 0.925 | S. cerevisiae deletion strains, locus YOR061W, strain CKA2, stronger effect = lower value 0.904 | S. cerevisiae deletion strains, locus YOR119C, strain RIO1, stronger effect = lower value 0.965 | S. cerevisiae deletion strains, locus YOR231W, strain MKK1, stronger effect = lower value 0.982 | S. cerevisiae deletion strains, locus YOR329C, strain SCD5, stronger effect = lower value 0.981 | S. cerevisiae deletion strains, locus YPL031C, strain PHO85, stronger effect = lower value 0.904 | S. cerevisiae deletion strains, locus YPL153C, strain RAD53, stronger effect = lower value 0.91 | S. cerevisiae deletion strains, locus YPL204W, strain HRR25, stronger effect = lower value 0.914 | S. cerevisiae deletion strains, locus YPL209C, strain IPL1, stronger effect = lower value 0.983 | S. cerevisiae deletion strains, locus YPL256C, strain CLN2, stronger effect = lower value 1.01 | S. cerevisiae deletion strains, locus YPR025C, strain CCL1, stronger effect = lower value 0.99 | S. cerevisiae deletion strains, locus YPR106W, strain ISR1, stronger effect = lower value 0.99 | S. cerevisiae deletion strains, locus YPR111W, strain DBF20, stronger effect = lower value 0.99 | S. cerevisiae deletion strains, strain NNK1, stronger effect = lower value 0.982 | S. cerevisiae deletion strains, strain TSCII, stronger effect = lower value 0.988

— PubChem BioAssay AID1159580 (chemical genetic matrix, 2015)
